In PubChem BioAssay (EPA / NIEHS):
Several values for one entry are separate records, joined by “and”; a condition that tells them apart may be missing. Equal entries are not always repeated. Records with an inconclusive call do not appear. Where a structure was tested more than once in an assay, its records may differ in their call. Activity calls are given as the source filed them. How the source made its calls, unless noted: active means hit-call score of the fitted dose curve at least 0.9, where 1 is the maximum; inconclusive means response in the unintended direction; inactive means score below 0.9.

Legend:
[1] = molecular target: rat CYP2C11, Cyp2c11 (gene 29277) (UniProt P08683); assay: NVS_ADME_rCYP2C11: NovaScreen (NVS) CYP450-related Enzyme Activity (ADME) Assay for rat CYP2C11 (AID 2283118)
rat CYP2C11, Cyp2c11 (gene 29277), sequence (P08683 whole entry, looked up): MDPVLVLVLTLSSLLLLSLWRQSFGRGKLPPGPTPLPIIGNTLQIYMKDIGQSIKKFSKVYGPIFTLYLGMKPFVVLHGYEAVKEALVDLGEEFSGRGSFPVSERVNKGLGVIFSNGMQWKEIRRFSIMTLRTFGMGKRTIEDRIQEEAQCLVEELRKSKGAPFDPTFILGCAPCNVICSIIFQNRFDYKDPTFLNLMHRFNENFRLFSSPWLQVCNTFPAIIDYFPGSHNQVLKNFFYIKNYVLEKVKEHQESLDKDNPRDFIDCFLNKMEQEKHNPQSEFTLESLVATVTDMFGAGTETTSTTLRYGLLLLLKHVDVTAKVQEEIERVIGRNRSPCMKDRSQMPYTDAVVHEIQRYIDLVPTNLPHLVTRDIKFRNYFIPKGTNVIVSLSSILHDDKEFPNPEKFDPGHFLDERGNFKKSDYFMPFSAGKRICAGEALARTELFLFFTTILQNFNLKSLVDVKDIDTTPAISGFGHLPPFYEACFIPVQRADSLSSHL
In short: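 Screened first at 10 uM in duplicate, hits followed by concentration-response. Recombinant rat enzyme activity monitored by fluorescence 0.33 h post-dosing, normalised to acetonitrile negative control.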

[2] = tested on: rat CYP2C6, gene 293989; assay: NVS_ADME_rCYP2C6: NovaScreen (NVS) CYP450-related Enzyme Activity (ADME) Assay for rat CYP2C6 (AID 2283120)
In short: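 Compounds first tested in duplicate at 10 uM, hits (e.g. 30% inhibition) re-run in singleton dose series to a 20 uM top concentration. Enzyme activity of recombinant rat CYP2C6 measured via fluorescent substrate turnover after 1 h; acetonitrile baseline.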

[3] = tested on: rat CYP3A1, gene 25642; assay: NVS_ADME_rCYP3A1: NovaScreen (NVS) CYP450-related Enzyme Activity (ADME) Assay for rat CYP3A1 (AID 2283126)
In short: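 Compounds went first at 10 uM duplicate, then to series with 20 uM maximum. Fluorescence from substrate turnover by the recombinant enzyme was measured 0.5 h post-dosing, inhibition scored against acetonitrile vehicle.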

[4] = molecular target: human Acetylcholinesterase (AChE), ACHE (gene 43) (UniProt P22303); assay: NVS_ENZ_hAChE: NovaScreen (NVS) Enzymatic Assay for human Acetylcholinesterase (AChE) (AID 2283129)
human Acetylcholinesterase (AChE), ACHE (gene 43), sequence (P22303 whole entry, looked up): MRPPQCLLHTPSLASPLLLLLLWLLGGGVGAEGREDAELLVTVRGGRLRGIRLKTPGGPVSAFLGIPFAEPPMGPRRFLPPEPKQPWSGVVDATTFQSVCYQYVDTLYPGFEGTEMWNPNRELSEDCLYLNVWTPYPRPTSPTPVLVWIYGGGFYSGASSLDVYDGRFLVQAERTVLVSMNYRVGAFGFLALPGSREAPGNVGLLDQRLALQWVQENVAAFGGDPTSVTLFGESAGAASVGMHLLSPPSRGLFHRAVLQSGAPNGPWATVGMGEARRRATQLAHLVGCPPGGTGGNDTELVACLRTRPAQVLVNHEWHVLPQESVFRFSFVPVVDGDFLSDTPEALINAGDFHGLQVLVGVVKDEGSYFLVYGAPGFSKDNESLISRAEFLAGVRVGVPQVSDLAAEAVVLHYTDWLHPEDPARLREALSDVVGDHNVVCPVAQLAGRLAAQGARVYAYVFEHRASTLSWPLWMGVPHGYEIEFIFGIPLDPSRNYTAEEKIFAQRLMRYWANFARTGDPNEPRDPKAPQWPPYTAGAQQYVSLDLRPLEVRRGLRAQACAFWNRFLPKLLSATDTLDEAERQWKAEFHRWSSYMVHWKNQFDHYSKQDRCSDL
Experimental: NVS_ENZ_hAChE is a biochemical, single-readout assay that uses extracted gene-proteins in a cell-free assay. Measurements were taken 0.33 hour after chemical dosing in a 96-well plate.NVS_ENZ_hAChE is one of one assay component(s) measured or calculated from the NVS_ENZ_hAChE assay. It is designed to make measurements of enzyme activity, a form of enzyme reporter, as detected with absorbance signals by Colorimetric technology.Data from the assay component NVS_ENZ_hAChE was analyzed into 1 assay endpoint. This assay endpoint, NVS_ENZ_hAChE, was analyzed in the positive analysis fitting direction relative to DMSO as the negative control and baseline of activity. Using a type of enzyme reporter, loss-of-signal activity can be used to understand changes in the enzymatic activity as they relate to the gene ACHE. Furthermore, this assay endpoint can be referred to as a primary readout, because this assay has produced multiple assay endpoints where this one serves a enzymatic activity function. To generalize the intended target to other relatable targets, this assay endpoint is annotated to the esterase intended target family, where the subfamily is acetylcholinesterase.
Binding assays used specific radioligands (tritiated, iodinated) with non-radioactive competitive displacement ligands in agonist or antagonist protocols (as indicated) and various reference compounds and inhibitors to titrate specific binding to receptors and transporters. Most enzyme assays (CYPs, kinases, phosphatases, proteases, HDACs) used recombinant protein and specific substrates (fluorescence mostly, some colorimetric and radioactive) and inhibitors, followed by a biochemical separation of substrate and product. All assays for the biochemical HTS were initially run in duplicate at a single concentration (10 uM for CYP450 assays and 25 uM for all others). […] Each assay was run with positive and negative controls, and concurrent controls on every plate. The follow-up (secondary) screen tested active chemical-pairs in concentration series, as well as a few additional assays not tested in the primary screen, some selected negative inactives, and several cases re-run in the concentration series for confirmatory purposes.

[5] = molecular target: rat CYP2A1, Cyp2a1 (gene 24894) (UniProt P11711); assay: NVS_ADME_rCYP2A1: NovaScreen (NVS) CYP450-related Enzyme Activity (ADME) Assay for rat CYP2A1 (AID 2283114; active means hit-call score of the fitted dose curve at least 0.9, where 1 is the maximum; inactive means score below 0.9)
rat CYP2A1, Cyp2a1 (gene 24894), sequence (P11711 whole entry, looked up): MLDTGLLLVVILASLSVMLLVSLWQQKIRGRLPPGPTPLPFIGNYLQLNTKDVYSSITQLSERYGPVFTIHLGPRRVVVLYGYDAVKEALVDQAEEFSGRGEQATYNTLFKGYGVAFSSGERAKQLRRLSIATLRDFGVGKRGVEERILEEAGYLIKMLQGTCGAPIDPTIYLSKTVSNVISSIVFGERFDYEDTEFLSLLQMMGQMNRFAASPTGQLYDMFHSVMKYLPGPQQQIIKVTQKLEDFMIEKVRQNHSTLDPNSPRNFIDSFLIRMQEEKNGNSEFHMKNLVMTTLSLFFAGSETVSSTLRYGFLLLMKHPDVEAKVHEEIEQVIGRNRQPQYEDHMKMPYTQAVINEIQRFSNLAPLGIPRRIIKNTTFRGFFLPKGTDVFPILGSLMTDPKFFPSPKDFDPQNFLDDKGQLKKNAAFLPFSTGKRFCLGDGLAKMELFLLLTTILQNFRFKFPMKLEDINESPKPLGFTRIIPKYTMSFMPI
In short: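 Cell-free fluorescence enzyme-activity read on recombinant rat CYP2A1, taken 0.75 h post-dosing. Compounds were screened in duplicate at 10 uM, then hits tested in concentration series (max 20 uM); inhibition scored relative to acetonitrile baseline.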

[6] = molecular target: rat CYP2C12, Cyp2c12 (gene 25011) (UniProt P11510); assay: NVS_ADME_rCYP2C12: NovaScreen (NVS) CYP450-related Enzyme Activity (ADME) Assay for rat CYP2C12 (AID 2283119)
rat CYP2C12, Cyp2c12 (gene 25011), sequence (P11510 whole entry, looked up): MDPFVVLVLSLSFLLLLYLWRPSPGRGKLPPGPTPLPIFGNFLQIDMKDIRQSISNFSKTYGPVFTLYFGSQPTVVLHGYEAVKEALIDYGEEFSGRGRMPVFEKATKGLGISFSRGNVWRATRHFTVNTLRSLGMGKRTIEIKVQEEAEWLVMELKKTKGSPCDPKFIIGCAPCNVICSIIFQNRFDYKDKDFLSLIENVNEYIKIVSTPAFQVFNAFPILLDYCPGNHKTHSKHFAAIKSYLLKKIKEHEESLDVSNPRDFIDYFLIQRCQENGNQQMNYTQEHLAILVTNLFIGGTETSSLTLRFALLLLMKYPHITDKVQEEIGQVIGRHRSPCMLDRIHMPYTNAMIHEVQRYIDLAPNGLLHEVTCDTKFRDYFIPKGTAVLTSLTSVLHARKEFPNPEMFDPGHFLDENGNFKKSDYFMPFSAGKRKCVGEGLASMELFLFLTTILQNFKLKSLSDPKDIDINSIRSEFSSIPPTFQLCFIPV
In short: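 Fluorescent-substrate turnover by recombinant rat CYP2C12, measured at 0.5 h, normalized to acetonitrile vehicle. Chemicals screened first at a single 10 uM concentration in duplicate, with concentration series for actives.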

[7] = molecular target: rat CYP2C13, Cyp2c13 (gene 171521) (UniProt P20814); assay: NVS_ADME_rCYP2C13: NovaScreen (NVS) CYP450-related Enzyme Activity (ADME) Assay for rat CYP2C13 (AID 2283121)
rat CYP2C13, Cyp2c13 (gene 171521), sequence (P20814 whole entry, looked up): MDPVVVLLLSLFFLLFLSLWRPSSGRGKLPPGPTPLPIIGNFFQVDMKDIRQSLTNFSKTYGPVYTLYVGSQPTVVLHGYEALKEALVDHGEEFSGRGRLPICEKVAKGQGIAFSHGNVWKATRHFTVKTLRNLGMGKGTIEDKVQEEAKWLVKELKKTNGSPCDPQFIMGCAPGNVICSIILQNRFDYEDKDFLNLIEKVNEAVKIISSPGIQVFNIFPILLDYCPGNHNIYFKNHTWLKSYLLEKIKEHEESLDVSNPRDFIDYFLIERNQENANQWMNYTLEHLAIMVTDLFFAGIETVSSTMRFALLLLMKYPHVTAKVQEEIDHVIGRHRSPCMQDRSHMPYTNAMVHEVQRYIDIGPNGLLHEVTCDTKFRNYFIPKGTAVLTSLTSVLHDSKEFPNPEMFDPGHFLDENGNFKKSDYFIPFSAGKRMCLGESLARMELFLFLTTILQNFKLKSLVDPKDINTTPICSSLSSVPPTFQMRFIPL
In short: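 Inhibition is read as decreased fluorescent product formation, referenced to acetonitrile vehicle. Cell-free recombinant rat Cyp2c13 reaction ran 0.75 hour; compounds first at 10 uM in duplicate, then concentration series for actives.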

[8] = molecular target: rat CYP2A2, Cyp2a2 (gene 24895) (UniProt P15149); assay: NVS_ADME_rCYP2A2: NovaScreen (NVS) CYP450-related Enzyme Activity (ADME) Assay for rat CYP2A2 (AID 2283116)
rat CYP2A2, Cyp2a2 (gene 24895), sequence (P15149 whole entry, looked up): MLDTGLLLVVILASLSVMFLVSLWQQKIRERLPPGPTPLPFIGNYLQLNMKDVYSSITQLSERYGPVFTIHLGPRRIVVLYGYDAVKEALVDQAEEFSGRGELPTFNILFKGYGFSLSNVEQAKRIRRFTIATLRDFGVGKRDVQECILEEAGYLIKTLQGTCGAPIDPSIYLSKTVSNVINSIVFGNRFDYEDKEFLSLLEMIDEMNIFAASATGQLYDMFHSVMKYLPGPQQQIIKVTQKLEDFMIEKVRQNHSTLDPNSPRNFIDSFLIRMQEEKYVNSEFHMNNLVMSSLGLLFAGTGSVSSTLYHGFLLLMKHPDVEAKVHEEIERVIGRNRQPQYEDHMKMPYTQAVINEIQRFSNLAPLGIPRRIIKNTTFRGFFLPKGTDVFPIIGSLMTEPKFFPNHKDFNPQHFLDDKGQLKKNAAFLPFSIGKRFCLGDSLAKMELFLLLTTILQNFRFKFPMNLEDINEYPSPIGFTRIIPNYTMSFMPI
Experimental: (§1) NVS_ADME_rCYP2A2 is a biochemical, single-readout assay that uses extracted gene-proteins in a cell-free assay. Measurements were taken 0.2 hour after chemical dosing in a 96-well plate.NVS_ADME_rCYP2A2 is one of one assay component(s) measured or calculated from the NVS_ADME_rCYP2A2 assay. It is designed to make measurements of enzyme activity, a form of enzyme reporter, as detected with fluorescence intensity signals by Fluorescence technology.Data from the assay component NVS_ADME_rCYP2A2 was analyzed into 1 assay endpoint. This assay endpoint, NVS_ADME_rCYP2A2, was analyzed in the positive analysis fitting direction relative to Acetonitrile as the negative control and baseline of activity. Using a type of enzyme reporter, loss-of-signal activity can be used to understand changes in the enzymatic activity as they relate to the gene Cyp2a2. Furthermore, this assay endpoint can be referred to as a primary readout, because this assay has produced multiple assay endpoints where this one serves a enzymatic activity function. To generalize the intended target to other relatable targets, this assay endpoint is annotated to the cyp intended target family, where the subfamily is xenobiotic metabolism.
(§2) Binding assays used specific radioligands (tritiated, iodinated) with non-radioactive competitive displacement ligands in agonist or antagonist protocols (as indicated) and various reference compounds and inhibitors to titrate specific binding to receptors and transporters. Most enzyme assays (CYPs, kinases, phosphatases, proteases, HDACs) used recombinant protein and specific substrates (fluorescence mostly, some colorimetric and radioactive) and inhibitors, followed by a biochemical separation of substrate and product. All assays for the biochemical HTS were initially run in duplicate at a single concentration (10 uM for CYP450 assays and 25 uM for all others). Assay-chemical combinations meeting a pre-defined threshold (e.g., 30% inhibition and other criteria defined below) were then run in singleton concentration-response format with maximum concentration of 20 uM for CYPs and 50 uM for all others. Each assay was run with positive and negative controls, and concurrent controls on every plate. The follow-up (secondary) screen tested active chemical-pairs in concentration series, as well as a few additional assays not tested in the primary screen, some selected negative inactives, and several cases re-run in the concentration series for confirmatory purposes.

[9] = tested on: rat CYP2B1, gene 24300; assay: NVS_ADME_rCYP2B1: NovaScreen (NVS) CYP450-related Enzyme Activity (ADME) Assay for rat CYP2B1 (AID 2283117)
Experimental: as §1, with “NVS_ADME_rCYP2B1” for “NVS_ADME_rCYP2A2”, “0.75” for “0.2”, “plate.NVS_ADME_rCYP2B1” for “plate.NVS_ADME_rCYP2A2”, “NVS_ADME_rCYP2B1,” for “NVS_ADME_rCYP2A2,”, “Cyp2b1.” for “Cyp2a2.”
as §2

[10] = molecular target: rat CYP3A2, Cyp3a2 (gene 266682) (UniProt P05183); assay: NVS_ADME_rCYP3A2: NovaScreen (NVS) CYP450-related Enzyme Activity (ADME) Assay for rat CYP3A2 (AID 2283128)
rat CYP3A2, Cyp3a2 (gene 266682), sequence (P05183 whole entry, looked up): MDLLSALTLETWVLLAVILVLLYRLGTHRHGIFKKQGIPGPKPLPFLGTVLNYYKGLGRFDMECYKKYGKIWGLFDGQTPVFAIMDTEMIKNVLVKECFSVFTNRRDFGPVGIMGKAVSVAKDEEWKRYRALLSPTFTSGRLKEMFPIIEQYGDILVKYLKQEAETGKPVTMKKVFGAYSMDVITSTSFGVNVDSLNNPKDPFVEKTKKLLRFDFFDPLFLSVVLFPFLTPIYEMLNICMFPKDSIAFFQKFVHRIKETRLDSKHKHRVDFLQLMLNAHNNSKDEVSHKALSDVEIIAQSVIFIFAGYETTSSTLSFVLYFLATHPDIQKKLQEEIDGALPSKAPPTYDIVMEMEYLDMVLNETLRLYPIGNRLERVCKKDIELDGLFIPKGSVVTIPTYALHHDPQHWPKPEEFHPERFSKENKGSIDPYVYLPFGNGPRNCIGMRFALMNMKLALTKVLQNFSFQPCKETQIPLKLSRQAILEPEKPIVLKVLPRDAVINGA
In short: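 Fluorescence readout of extracted rat CYP3A2 activity 0.5 h post-dose, acetonitrile as negative control. Single-point testing in duplicate at 10 uM, followed by concentration series to a 20 uM maximum for actives.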

COP(=S)(OC)Oc1ccc(Sc2ccc(OP(=S)(OC)OC)cc2)cc1
AC50 [1]: 8.46 µM (active)
AC50 [2]: 2.96 µM (active)
AC50 [3]: 9.92 µM (active)

CC(=O)[O][Hg][c]1ccccc1
AC50 [4]: 40000 nM (active)

CCOC(=O)Nc1cccc(OC(=O)Nc2ccccc2)c1
AC50 [5]: 6840 nM (active)
AC50 [6]: 10000 nM (active)
AC50 [7]: 10400 nM (active)

CCN1CCC2(CC1)COc1cc3c(cc12)N(C(=O)c1ccc(-c2ccc(-c4nnc(C)o4)cc2C)cc1)CC3
AC50 [4]: 4690 nM (active)

COc1cc(-c2ccc(N)c(OC)c2)ccc1N
AC50 [4]: 13800 nM (active)

CC12CC1(C)C(=O)N(c1cc(Cl)cc(Cl)c1)C2=O (stereo unspecified)
AC50 [5]: 881 nM (active)
AC50 [8]: 4980 nM (active)

O=C1C2(Cl)C3(Cl)C4(Cl)C(Cl)(Cl)C5(Cl)C3(Cl)C1(Cl)C5(Cl)C24Cl (stereo unspecified)
AC50 [9]: 1.61 µM (active) and 5.98 µM (active)
outcome [9]: inactive
AC50 [1]: 193 nM (active) and 1.16 µM (active) and 250 nM (active)
AC50 [2]: 7.93 µM (active) and 5.36 µM (active)
AC50 [3]: 6.55 µM (active) and 3.69 µM (active)
AC50 [10]: 3.98 µM (active) and 7.08 µM (active) and 1.19 µM (active)

Clc1ccc(C2(Cn3cncn3)CC(Br)CO2)c(Cl)c1 (stereo unspecified)
AC50 [5]: 577 nM (active)
AC50 [8]: 82.9 nM (active)
AC50 [9]: 41.1 nM (active)
AC50 [1]: 1.59 µM (active)
AC50 [6]: 11000 nM (active)
AC50 [2]: 4.68 µM (active)
AC50 [7]: 1870 nM (active)
AC50 [3]: 0.721 µM (active)
AC50 [10]: 1.91 µM (active)

Fc1ccc(C2(Cn3cncn3)OC2c2ccccc2Cl)cc1 (stereo unspecified)
AC50 [5]: 2980 nM (active)
AC50 [8]: 353 nM (active)
AC50 [9]: 3090 nM (active)
AC50 [1]: 0.974 µM (active)
AC50 [7]: 377 nM (active)
